# Laboratory results as given in PubChem BioAssay (Tox21).
# A number with no mark means an inactive call. Inconclusive results are not listed. Entries that show only a call come without a potency. The source made the active and inactive calls. Unless noted, the call rests on the fitted dose curve; in most records, active means well fitted curve in the direction sought with a large enough effect in the repeat runs; inconclusive means weak or mixed curves; inactive means flat fitted curve, though single readings scatter.
# Tests used:
# [1] = qHTS assay to test for compound auto fluorescence at 535 nm (green) in HEK293 cells (AID 720680)
# [2] = qHTS assay to test for compound auto fluorescence at 460 nm (blue) in HEK293 cell free culture (AID 720681)
# In short: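 Compounds were added to cell-free DMEM with 10% FBS and fluorescence read directly. The blue channel used 405 nm excitation and 460 nm emission, with triamterene as the reference fluorophore.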
# [3] = qHTS assay to test for compound auto fluorescence at 535 nm (green) in HEK293 cell free culture (AID 720682)
# In short: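 Green-label autofluorescence (485 nm excitation, 535 nm emission) measured on compound added to cell-free culture medium (DMEM, 10% FBS). Output is expressed relative to fluorescein.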
# [4] = qHTS assay to test for compound auto fluorescence at 590 nm (red) in HEK293 cell free culture (AID 720683)
# In short: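 Cell-free wells of DMEM with 10% FBS received compound, and intrinsic fluorescence was read at excitation/emission 540/590 nm. Values expressed as equivalence to Rose Bengal sodium.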
# [5] = qHTS assay to test for compound auto fluorescence at 460 nm (blue) in HepG2 cell free culture (AID 720685)
# In short: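 Cell-free plates of MEM plus 10% FBS received 23 nL compound or DMSO vehicle; blue-channel (405/460 nm) intensity scored against triamterene as reference fluorophore.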
# [6] = qHTS assay to test for compound auto fluorescence at 535 nm (green) in HepG2 cell free culture (AID 720686)
# [7] = qHTS assay to test for compound auto fluorescence at 460 nm (blue) in HepG2 cells (AID 720687)
# In short: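 HepG2 cells in MEM with 10% FBS, attached overnight at 37 C, were exposed to compound or DMSO for 1 hr at 37 C, 5% CO2. Blue fluorescence was read at 405/460 nm, with triamterene as reference fluorophore.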
# [8] = qHTS assay to test for compound auto fluorescence at 590 nm (red) in HepG2 cell free culture (AID 720684)
# In short: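 Auto fluorescence equivalency versus Rose Bengal sodium, red channel Ex/Em 540/590 nm; compounds in cell-free MEM/10% FBS; DMSO vehicle control.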
# [9] = molecular target: Glucocorticoid receptor (Homo sapiens) (UniProt P04150); test: qHTS assay to identify small molecule antagonists of the glucocorticoid receptor (GR) signaling pathway (AID 720692; active means well fitted inhibition curve with a large enough effect in the signal ratio in the repeat runs, not every such curve was filed as active; the % refers to the signal ratio; further: potency means the concentration at half of the fitted maximal effect)
# Chain of Glucocorticoid receptor (Homo sapiens) (P04150 whole entry, looked up): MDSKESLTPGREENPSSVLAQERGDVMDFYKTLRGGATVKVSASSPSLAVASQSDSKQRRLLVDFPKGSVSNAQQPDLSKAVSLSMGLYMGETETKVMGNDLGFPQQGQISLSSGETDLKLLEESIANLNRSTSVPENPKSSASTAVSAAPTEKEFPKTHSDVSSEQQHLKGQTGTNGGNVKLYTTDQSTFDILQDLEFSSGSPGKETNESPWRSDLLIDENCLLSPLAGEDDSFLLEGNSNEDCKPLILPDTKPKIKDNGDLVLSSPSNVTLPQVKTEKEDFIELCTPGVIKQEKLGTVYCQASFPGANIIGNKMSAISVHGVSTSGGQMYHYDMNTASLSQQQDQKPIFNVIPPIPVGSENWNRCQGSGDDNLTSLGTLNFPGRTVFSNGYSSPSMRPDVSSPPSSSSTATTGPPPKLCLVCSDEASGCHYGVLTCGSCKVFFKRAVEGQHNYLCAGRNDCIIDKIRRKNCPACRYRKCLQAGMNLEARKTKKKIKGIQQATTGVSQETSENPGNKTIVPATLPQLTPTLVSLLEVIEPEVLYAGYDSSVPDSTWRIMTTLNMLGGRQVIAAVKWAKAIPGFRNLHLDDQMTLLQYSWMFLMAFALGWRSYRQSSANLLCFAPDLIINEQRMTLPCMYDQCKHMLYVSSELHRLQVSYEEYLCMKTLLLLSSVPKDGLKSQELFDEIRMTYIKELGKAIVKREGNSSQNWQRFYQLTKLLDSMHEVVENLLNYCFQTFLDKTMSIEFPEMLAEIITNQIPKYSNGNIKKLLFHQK
# In short: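 Tox21 10K library screened in concentration-response for blockade of dexamethasone (5 nM final)-induced GRE-bla reporter activity in HeLa cells; 18 h treatment, fluorescence read.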
# [10] = molecular target: Glucocorticoid receptor (Homo sapiens) (UniProt P04150); test: qHTS assay to identify small molecule agonists of the glucocorticoid receptor (GR) signaling pathway (AID 720691; active means well fitted activation curve with a large enough effect in the signal ratio in the repeat runs, not every such curve was filed as active; the % refers to the signal ratio)
# In short: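 Measures GR pathway activation through a GRE-beta-lactamase reporter stably integrated in HeLa cells, with 18 h compound treatment at 37 C and fluorescence detection using a FRET substrate.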
compound,measurement,setting,value
CCN(CC)CCOC(=O)C(C)(c1ccccc1)c1ccccc1,outcome,[1],inactive
same,outcome,[2],inactive
same,outcome,[3],inactive
same,outcome,[4],inactive
same,outcome,[5],inactive
same,outcome,[6],inactive
same,outcome,[7],inactive
Oc1c(Cl)cccc1Cl,outcome,[1],inactive
same,outcome,[3],inactive
same,outcome,[4],inactive
same,outcome,[8],inactive
same,outcome,[5],inactive
same,outcome,[6],inactive
same,outcome,[7],inactive
C[C@]12CC[C@H]3[C@@H](CC=C4C[C@@H](O)CC[C@@]43C)[C@@H]1CC[C@@H]2O,outcome,[1],inactive
same,outcome,[2],inactive
same,outcome,[3],inactive
same,outcome,[4],inactive
same,outcome,[5],inactive
same,outcome,[6],inactive
same,outcome,[7],inactive
same,Potency,[9],6.01 µM (active)
OCCSCSCCO,outcome,[1],inactive
same,outcome,[3],inactive
same,outcome,[4],inactive
same,outcome,[8],inactive
same,outcome,[5],inactive
same,outcome,[6],inactive
same,outcome,[7],inactive
CCOP(=S)(OCC)Oc1cc(-c2ccccc2)on1,outcome,[1],inactive
same,outcome,[2],inactive
same,outcome,[3],inactive
same,outcome,[4],inactive
same,outcome,[5],inactive
same,outcome,[6],inactive
same,outcome,[7],inactive
same,outcome,[10],inactive
same,Potency,[9],inactive
CC1(C)COP(Oc2ccccc2)OC1,outcome,[1],inactive
same,outcome,[2],inactive
same,outcome,[3],inactive
same,outcome,[4],inactive
same,outcome,[5],inactive
same,outcome,[6],inactive
same,outcome,[7],inactive
same,outcome,[10],inactive
same,Potency,[9],inactive
OCCBr,outcome,[1],inactive
same,outcome,[2],inactive
same,outcome,[3],inactive
same,outcome,[4],inactive
same,outcome,[5],inactive
same,outcome,[6],inactive
same,outcome,[7],inactive
same,outcome,[10],inactive
same,Potency,[9],inactive
NC1=NC(=O)C(c2ccccc2)O1 (centres undefined),outcome,[1],inactive
same,outcome,[2],inactive
same,outcome,[3],inactive
same,outcome,[4],inactive
same,outcome,[5],inactive
same,outcome,[6],inactive
same,outcome,[7],inactive
same,outcome,[10],inactive
same,Potency,[9],inactive
COc1ccc(C(=O)N2CCCC2=O)cc1,outcome,[1],inactive
same,outcome,[2],inactive
same,outcome,[3],inactive
same,outcome,[4],inactive
same,outcome,[5],inactive
same,outcome,[6],inactive
same,outcome,[7],inactive
same,outcome,[10],inactive
same,Potency,[9],inactive
CCC#N,outcome,[1],inactive
same,outcome,[2],inactive
same,outcome,[3],inactive
same,outcome,[4],inactive
same,outcome,[5],inactive
same,outcome,[6],inactive
same,outcome,[7],inactive
same,Potency,[9],inactive
COP(=S)(OC)Oc1ccc(S(N)(=O)=O)cc1,outcome,[1],inactive
same,outcome,[3],inactive
same,outcome,[4],inactive
same,outcome,[8],inactive
same,outcome,[5],inactive
same,outcome,[6],inactive
same,outcome,[7],inactive
CN(N=O)C(N)=O,outcome,[1],inactive
same,outcome,[2],inactive
same,outcome,[3],inactive
same,outcome,[4],inactive
same,outcome,[5],inactive
same,outcome,[6],inactive
same,outcome,[7],inactive
same,outcome,[10],inactive
same,Potency,[9],inactive
CN1CCC(O)(c2ccc(F)cc2)C(C(=O)c2ccc(F)cc2)C1 (centres undefined),outcome,[1],inactive
same,outcome,[3],inactive
same,outcome,[4],inactive
same,outcome,[5],inactive
same,outcome,[6],inactive
same,outcome,[7],inactive
same,outcome,[10],inactive
CC(N)=S,outcome,[1],inactive
same,outcome,[3],inactive
same,outcome,[4],inactive
same,outcome,[8],inactive
same,outcome,[5],inactive
same,outcome,[7],inactive
O=NN1CCCCC1,outcome,[1],inactive
same,outcome,[3],inactive
same,outcome,[4],inactive
same,outcome,[8],inactive
same,outcome,[5],inactive
same,outcome,[6],inactive
same,outcome,[7],inactive
same,outcome,[10],inactive
CCCCc1c(C)nc(NCC)[nH]c1=O,outcome,[1],inactive
same,outcome,[3],inactive
same,outcome,[4],inactive
same,outcome,[8],inactive
same,outcome,[5],inactive
same,outcome,[6],inactive
same,outcome,[7],inactive
same,outcome,[10],inactive
same,Potency,[9],inactive
C[C@@H]1CN(C2CCC(C#N)(c3ccc(F)cc3)CC2)CC[C@]1(C(=O)O)c1ccccc1 (some centres undefined),"fluorescence, % of fluorescein",[1],0.0038% [at 18.6 µM]
same,activity change,[3],-0.0185% [at 18.6 µM]
same,"fluorescence, % of fluorescent control",[4],0.238% [at 18.6 µM]
same,"fluorescence, % of Rose Bengal",[8],-0.17% [at 18.6 µM]
same,"fluorescence, % of fluorescent control",[5],-0.0833% [at 18.6 µM]
same,"fluorescence, % of fluorescein control",[6],0.0942% [at 18.6 µM]
same,"fluorescence, % of fluorescent control",[7],-0.0325% [at 18.6 µM]
same,outcome,[10],inactive
CCCSC(=O)N(CCC)CCC,outcome,[1],inactive
same,outcome,[3],inactive
same,outcome,[4],inactive
same,outcome,[8],inactive
same,outcome,[5],inactive
same,outcome,[6],inactive
same,outcome,[7],inactive
same,outcome,[10],inactive
CCC/C(=N\OCC)C1=C(O)CC(CC(C)SCC)CC1=O (centres undefined),outcome,[1],inactive
same,outcome,[3],inactive
same,outcome,[4],inactive
same,outcome,[8],inactive
same,outcome,[5],inactive
same,outcome,[6],inactive
same,outcome,[7],inactive
same,Potency,[9],inactive
O=C(O)C(Br)CBr (centres undefined),outcome,[1],inactive
same,outcome,[3],inactive
same,outcome,[4],inactive
same,outcome,[8],inactive
same,outcome,[5],inactive
same,outcome,[6],inactive
same,outcome,[7],inactive
same,outcome,[10],inactive
same,Potency,[9],inactive
CC(CC(C#N)(c1ccccc1)c1ccccc1)N(C)C (centres undefined),outcome,[1],inactive
same,outcome,[3],inactive
same,outcome,[4],inactive
same,outcome,[8],inactive
same,outcome,[5],inactive
same,outcome,[6],inactive
same,outcome,[7],inactive
same,outcome,[10],inactive
same,Potency,[9],inactive
CCOP(=S)(OCC)SCSP(=S)(OCC)OCC,outcome,[1],inactive
same,outcome,[3],inactive
same,outcome,[4],inactive
same,outcome,[5],inactive
same,outcome,[6],inactive
same,outcome,[7],inactive
same,outcome,[10],inactive
same,Potency,[9],inactive
CC(C)NCC(O)c1ccc(N)c(C#N)c1 (centres undefined),outcome,[1],inactive
same,outcome,[3],inactive
same,outcome,[4],inactive
same,outcome,[5],inactive
same,outcome,[7],inactive
same,Potency,[9],inactive
